About 7,900 targets were measured; listed, in parts, are those with a hit and a random draw of the rest. About 0.6% of all pairs of compound and target were hits.
Experiments:
Assay in all cases: log2 fold change, soluble protein after heating vs DMSO (PISA); higher = thermal stabilisation; K562 cells, 10 uM, 30 min; active = over 0.2 and 3.5 SD of the protein, either way, in both replicates (recomputed)
[1] = compound: CS(=O)(=O)c1ccc(-c2cnc(N)c(C(=O)Nc3ccccc3)n2)cc1
Outline: (§1)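 Aliquots of K562 cells (2×10^6 cells/mL) treated with 10 μM compound for 30 min were heated for 3 min over 48°C-58°C. After pooling and extraction in PBS with 0.5% NP-40 at 4°C, soluble protein from a 21,000xg, 90 min spin was quantified by TMTpro 16plex LC-MS/MS with channel sums equalised. Thermal stability is expressed against control samples, from duplicates, as a log2 fold change.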

[2] = compound: C[C@@H](Oc1cc(-c2cnn(C3CCNCC3)c2)cnc1N)c1c(Cl)ccc(F)c1Cl [crizotinib]
Outline: as §1

[3] = compound: C[C@@H]1COCCN1C2=NC(=NC(=C2)C3(CC3)S(=O)(=O)C)C4=C5C=CNC5=CC=C4
Outline: as §1

[4] = compound: C[C@H](C1=CC=C(C=C1)C(=O)NC2=C3C=CNC3=NC=C2)N
Outline: as §1

[5] = compound: C[C@H](Nc1ncnc2nc[nH]c12)c1cc2cccc(Cl)c2c(=O)n1-c1ccccc1 [duvelisib]
Outline: as §1

[6] = compound: Cc1cc(Nc2cc(CN3CCOCC3)c3nc(C)c(Cc4ccc(Cl)cc4F)n3n2)n[nH]1 [gandotinib]
Outline: as §1

[7] = compound: Cc1cc(Nc2cc(N3CCN(C)CC3)nc(Sc3ccc(NC(=O)C4CC4)cc3)n2)n[nH]1 [tozasertib]
Outline: as §1

[8] = compound: Cc1cc(SCc2sc(-c3ccc(C(F)(F)F)cc3)nc2C)ccc1OCC(=O)O
Outline: as §1

[9] = compound: Cc1ccc(-n2nc(C(C)(C)C)cc2NC(=O)Nc2ccc(OCCN3CCOCC3)c3ccccc23)cc1 [doramapimod]
Outline: as §1

[10] = compound: Cc1ccc(C(=O)N(CCCN)[C@@H](c2nc3cc(Cl)ccc3c(=O)n2Cc2ccccc2)C(C)C)cc1 [ispinesib]
Outline: as §1

Measured: log2 fold change

SP1 (UniProt P08047)
inactive: [1] 0.031 | [2] -0.038 | [3] -0.044 | [4] 0.042 | [5] 0.008 | [6] 0.083 | [7] 0.037 | [8] 0.023 | [9] 0.036 | [10] -0.113

SSR4 (UniProt P51571)
Sequence of UniProt P51571 (P51571 whole entry, looked up): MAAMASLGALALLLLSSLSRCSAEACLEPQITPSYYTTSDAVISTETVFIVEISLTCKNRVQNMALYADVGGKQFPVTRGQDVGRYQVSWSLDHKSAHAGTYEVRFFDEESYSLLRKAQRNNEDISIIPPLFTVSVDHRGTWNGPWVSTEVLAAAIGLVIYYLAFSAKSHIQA
inactive: [1] -0.004 | [2] 0.001 | [3] 0.081 | [4] -0.054 | [5] 0.06 | [6] -0.055 | [7] 0.029 | [8] 0.033 | [9] -0.019 | [10] -0.045

STARD3 (UniProt Q14849)
Sequence of UniProt Q14849 (Q14849 whole entry, looked up): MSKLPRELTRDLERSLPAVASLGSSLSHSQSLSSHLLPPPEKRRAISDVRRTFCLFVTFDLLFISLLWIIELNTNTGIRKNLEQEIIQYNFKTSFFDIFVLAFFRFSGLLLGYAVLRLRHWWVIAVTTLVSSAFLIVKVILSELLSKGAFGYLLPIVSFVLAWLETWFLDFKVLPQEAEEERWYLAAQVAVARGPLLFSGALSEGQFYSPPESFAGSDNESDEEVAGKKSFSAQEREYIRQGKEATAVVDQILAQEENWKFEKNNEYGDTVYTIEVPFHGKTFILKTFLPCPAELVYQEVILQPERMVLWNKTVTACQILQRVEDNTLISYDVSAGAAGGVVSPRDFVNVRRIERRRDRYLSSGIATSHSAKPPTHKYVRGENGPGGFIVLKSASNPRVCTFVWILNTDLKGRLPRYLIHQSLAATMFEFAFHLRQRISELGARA
active: [2] -0.36 | [10] -0.559
inactive: [1] 0.017 | [3] 0.194 | [4] -0.043 | [5] 0.065 | [6] 0.098 | [7] -0.06 | [8] -0.015 | [9] 0.043

SUCLG1 (UniProt P53597)
Sequence of UniProt P53597 (P53597 whole entry, looked up): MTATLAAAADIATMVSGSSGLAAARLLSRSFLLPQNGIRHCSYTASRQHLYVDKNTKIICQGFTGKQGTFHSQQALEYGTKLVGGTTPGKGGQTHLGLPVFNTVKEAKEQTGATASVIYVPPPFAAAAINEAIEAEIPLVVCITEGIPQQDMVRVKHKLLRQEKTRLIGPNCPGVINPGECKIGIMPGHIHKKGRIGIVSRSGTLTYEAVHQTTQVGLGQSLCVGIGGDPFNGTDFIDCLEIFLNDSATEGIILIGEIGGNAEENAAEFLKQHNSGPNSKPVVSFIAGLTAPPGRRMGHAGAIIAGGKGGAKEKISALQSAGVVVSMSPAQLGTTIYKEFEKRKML
inactive: [1] 0.016 | [2] -0.028 | [3] 0.079 | [4] -0.072 | [5] 0.067 | [6] -0.048 | [7] -0.033 | [8] -0.004 | [9] -0.019 | [10] -0.012

SRC isoform 2 (UniProt P12931)
inactive: [1] -0.248 | [2] -0.154 | [3] 0.229 | [4] 0.07 | [5] 0.168 | [6] -0.056 | [7] -0.183 | [8] 0.101 | [9] -0.052 | [10] -0.068

SRRM2 (UniProt Q9UQ35)
inactive: [1] -0.048 | [2] -0.246 | [3] 0.021 | [4] -0.255 | [5] -0.044 | [6] -0.13 | [7] 0.013 | [8] 0.012 | [9] 0.044 | [10] -0.131

SUPT5H (UniProt O00267)
inactive: [1] 0.057 | [2] 0.049 | [3] 0.129 | [4] -0.057 | [5] 0.084 | [6] -0.043 | [7] 0 | [8] 0.079 | [9] -0.043 | [10] 0.02

SMAD2 (UniProt Q15796)
inactive: [1] 0.132 | [2] 0.255 | [3] -0.015 | [4] 0.012 | [5] 0.038 | [6] 0.045 | [7] 0.086 | [8] 0.071 | [9] -0.04 | [10] -0.019

SUMO1 (UniProt P63165)
Sequence of UniProt P63165 (P63165 whole entry, looked up): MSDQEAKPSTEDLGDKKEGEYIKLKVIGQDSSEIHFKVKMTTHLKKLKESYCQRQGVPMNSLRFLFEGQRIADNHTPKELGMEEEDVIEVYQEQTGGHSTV
inactive: [1] -0.125 | [2] 0.06 | [3] -0.045 | [4] 0.176 | [5] -0.137 | [6] 0.064 | [7] 0 | [8] -0.039 | [9] -0.038 | [10] 0.039

SUOX (UniProt P51687)
Sequence of UniProt P51687 (P51687 whole entry, looked up): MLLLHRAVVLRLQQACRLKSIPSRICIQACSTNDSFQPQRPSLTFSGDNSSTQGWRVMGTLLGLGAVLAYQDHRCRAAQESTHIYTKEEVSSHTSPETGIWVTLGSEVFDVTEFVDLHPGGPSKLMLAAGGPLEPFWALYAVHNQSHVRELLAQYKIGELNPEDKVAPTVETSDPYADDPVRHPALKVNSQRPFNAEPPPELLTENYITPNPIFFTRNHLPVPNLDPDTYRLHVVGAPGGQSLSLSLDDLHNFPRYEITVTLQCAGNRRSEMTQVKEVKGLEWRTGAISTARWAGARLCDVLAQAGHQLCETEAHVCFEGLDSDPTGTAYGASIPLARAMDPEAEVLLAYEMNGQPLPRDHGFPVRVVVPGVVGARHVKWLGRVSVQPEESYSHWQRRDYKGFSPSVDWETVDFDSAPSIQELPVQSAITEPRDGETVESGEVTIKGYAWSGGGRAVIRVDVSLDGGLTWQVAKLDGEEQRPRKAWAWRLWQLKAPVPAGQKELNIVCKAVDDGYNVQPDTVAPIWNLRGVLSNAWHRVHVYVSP
inactive: [1] 0.016 | [2] 0.076 | [3] 0.098 | [4] 0.001 | [5] -0.026 | [6] 0.063 | [7] 0.003 | [8] -0.075 | [9] -0.338 | [10] -0.034

SUN2 (UniProt Q9UH99)
inactive: [1] -0.001 | [2] -0.094 | [3] 0.063 | [4] 0.044 | [5] -0.008 | [6] 0.004 | [7] -0.008 | [8] 0.05 | [9] 0.077 | [10] -0.104

TIMM13 (UniProt Q9Y5L4)
Sequence of UniProt Q9Y5L4 (Q9Y5L4 whole entry, looked up): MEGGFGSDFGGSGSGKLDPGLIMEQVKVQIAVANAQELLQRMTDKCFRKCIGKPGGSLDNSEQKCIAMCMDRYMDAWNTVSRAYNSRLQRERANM
inactive: [1] -0.047 | [2] 0.051 | [3] 0.151 | [4] -0.115 | [5] 0.079 | [6] -0.002 | [7] 0.038 | [8] 0.006 | [9] 0.039 | [10] 0.12

SP3 (UniProt Q02447)
Sequence of UniProt Q02447 (Q02447 whole entry, looked up): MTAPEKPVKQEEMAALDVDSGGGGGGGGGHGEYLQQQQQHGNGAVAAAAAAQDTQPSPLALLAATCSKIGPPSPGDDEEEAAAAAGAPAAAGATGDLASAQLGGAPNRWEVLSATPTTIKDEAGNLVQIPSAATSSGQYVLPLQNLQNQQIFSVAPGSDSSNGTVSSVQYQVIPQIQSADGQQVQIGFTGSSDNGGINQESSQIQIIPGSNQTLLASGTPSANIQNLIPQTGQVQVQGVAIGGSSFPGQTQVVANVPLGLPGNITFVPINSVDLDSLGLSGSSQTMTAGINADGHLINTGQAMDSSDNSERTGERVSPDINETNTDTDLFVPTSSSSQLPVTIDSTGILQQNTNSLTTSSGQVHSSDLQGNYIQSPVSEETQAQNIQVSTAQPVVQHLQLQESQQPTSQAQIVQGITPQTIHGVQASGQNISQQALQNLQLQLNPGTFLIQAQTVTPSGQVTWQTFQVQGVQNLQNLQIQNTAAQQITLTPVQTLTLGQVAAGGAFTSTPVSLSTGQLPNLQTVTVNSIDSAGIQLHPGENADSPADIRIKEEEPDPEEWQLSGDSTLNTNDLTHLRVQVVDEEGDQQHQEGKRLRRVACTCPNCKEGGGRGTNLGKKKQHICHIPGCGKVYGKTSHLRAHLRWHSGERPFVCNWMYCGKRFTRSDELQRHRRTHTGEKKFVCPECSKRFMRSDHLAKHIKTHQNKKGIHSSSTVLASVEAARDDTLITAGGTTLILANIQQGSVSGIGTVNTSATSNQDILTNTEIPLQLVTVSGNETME
inactive: [1] -0.005 | [2] 0.013 | [3] -0.071 | [4] 0.123 | [5] 0.031 | [6] 0.086 | [7] 0.032 | [8] 0 | [9] 0.089 | [10] -0.046

SLC7A6OS (UniProt Q96CW6)
inactive: [1] 0.047 | [2] -0.04 | [3] 0.004 | [4] -0.133 | [5] 0.047 | [6] -0.081 | [7] 0.028 | [8] -0.049 | [9] 0.214 | [10] 0.077

SYNE1 (UniProt Q8NF91)
inactive: [1] 0.096 | [2] -0.132 | [3] -0.041 | [4] 0.104 | [5] 0.103 | [6] 0.109 | [7] -0.187 | [8] -0.04 | [9] 0.061 | [10] -0.159

SLIRP (UniProt Q9GZT3)
inactive: [1] -0.046 | [2] -0.267 | [3] -0.202 | [4] 0.058 | [5] 0.029 | [6] 0.162 | [7] -0.075 | [8] 0.146 | [9] -0.045 | [10] -0.149

TCOF1 isoform 4 (UniProt Q13428)
inactive: [1] -0.008 | [2] -0.053 | [3] 0.021 | [4] -0.016 | [5] -0.029 | [6] 0.042 | [7] 0.002 | [8] -0.047 | [9] 0.013 | [10] -0.01

SUGP1 (UniProt Q8IWZ8)
inactive: [1] 0.021 | [2] -0.001 | [3] 0.015 | [4] -0.064 | [5] -0.024 | [6] -0.077 | [7] 0.042 | [8] 0.09 | [9] -0.033 | [10] 0.019

STARD3NL (UniProt O95772)
active: [2] -0.448
inactive: [1] -0.011 | [3] 0.055 | [4] -0.067 | [5] 0.111 | [6] -0.14 | [7] 0.03 | [8] -0.058 | [9] 0.063 | [10] -0.256

SOAT1 (UniProt P35610)
inactive: [1] 0.066 | [2] 0.139 | [3] 0.094 | [4] -0.018 | [5] 0.069 | [6] 0.079 | [7] -0.021 | [8] -0.026 | [10] 0.158
active: [9] 0.448

SNX12 isoform 1 (UniProt Q9UMY4)
Sequence of UniProt Q9UMY4 (Q9UMY4 whole entry, looked up): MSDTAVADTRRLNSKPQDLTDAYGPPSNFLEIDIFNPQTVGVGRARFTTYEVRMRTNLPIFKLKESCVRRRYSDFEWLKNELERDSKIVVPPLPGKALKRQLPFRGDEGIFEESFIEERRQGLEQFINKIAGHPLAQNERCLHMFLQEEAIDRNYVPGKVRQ
inactive: [1] 0.004 | [2] -0.055 | [3] 0.081 | [4] 0.007 | [5] -0.162 | [6] -0.204 | [7] 0.021 | [8] 0.044 | [9] -0.036 | [10] -0.097

SMARCA5 (UniProt O60264)
inactive: [1] -0.004 | [2] -0.073 | [3] 0.273 | [4] 0.161 | [5] 0.025 | [6] -0.045 | [7] 0.154 | [8] 0.127 | [9] -0.052 | [10] -0.012

SLC25A38 (UniProt Q96DW6)
inactive: [1] 0.146 | [2] 0.105 | [3] 0.045 | [4] 0.002 | [5] 0.088 | [6] -0.035 | [7] -0.003 | [8] -0.058 | [9] 0.001 | [10] 0

SRSF6 (UniProt Q13247)
inactive: [1] -0.021 | [2] -0.09 | [3] -0.195 | [4] 0.03 | [5] -0.085 | [6] -0.043 | [7] -0.08 | [8] 0.059 | [9] -0.047

SPG11 (UniProt Q96JI7)
inactive: [1] 0 | [2] 0.058 | [3] -0.282 | [4] 0.619 | [5] -0.397 | [6] 0.173 | [7] -0.255 | [8] 0 | [9] -0.01 | [10] -0.328

STK11IP (UniProt Q8N1F8)
active: [2] -0.869
inactive: [1] -0.21 | [3] -0.078 | [4] -0.124 | [5] -0.089 | [6] -0.002 | [7] -0.042 | [8] 0.021 | [9] 0.006

SPPL2B (UniProt Q8TCT7)
inactive: [1] 0.049 | [2] -0.011 | [3] -0.072 | [4] 0.006 | [5] 0.031 | [6] -0.004 | [7] -0.032 | [8] -0.022 | [9] 0.01 | [10] -0.026

TFAM (UniProt Q00059)
Sequence of UniProt Q00059 (Q00059 whole entry, looked up): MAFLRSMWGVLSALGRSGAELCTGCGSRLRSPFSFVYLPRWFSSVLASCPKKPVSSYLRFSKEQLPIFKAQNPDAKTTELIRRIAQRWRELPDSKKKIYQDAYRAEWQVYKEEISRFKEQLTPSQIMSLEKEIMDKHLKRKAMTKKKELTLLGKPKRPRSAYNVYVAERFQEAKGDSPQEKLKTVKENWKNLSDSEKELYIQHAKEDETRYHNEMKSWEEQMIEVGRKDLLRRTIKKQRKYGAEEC
inactive: [1] -0.071 | [2] 0.058 | [3] -0.153 | [4] 0.117 | [5] -0.04 | [6] 0.176 | [7] 0.036 | [8] -0.034 | [9] 0.022 | [10] -0.117

STX7 (UniProt O15400)
Sequence of UniProt O15400 (O15400 whole entry, looked up): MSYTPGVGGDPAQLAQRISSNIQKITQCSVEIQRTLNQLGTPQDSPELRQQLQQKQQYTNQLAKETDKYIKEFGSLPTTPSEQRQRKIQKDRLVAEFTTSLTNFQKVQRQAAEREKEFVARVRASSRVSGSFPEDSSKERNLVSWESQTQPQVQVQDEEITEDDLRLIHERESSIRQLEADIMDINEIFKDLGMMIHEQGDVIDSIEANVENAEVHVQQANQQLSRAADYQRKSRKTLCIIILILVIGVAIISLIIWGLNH
active: [10] -0.246
inactive: [1] 0 | [2] -0.187 | [3] 0.015 | [4] -0.042 | [5] -0.023 | [6] -0.18 | [7] -0.021 | [8] -0.055 | [9] 0.04

TJP1 (UniProt Q07157)
Sequence of UniProt Q07157 (Q07157 whole entry, looked up): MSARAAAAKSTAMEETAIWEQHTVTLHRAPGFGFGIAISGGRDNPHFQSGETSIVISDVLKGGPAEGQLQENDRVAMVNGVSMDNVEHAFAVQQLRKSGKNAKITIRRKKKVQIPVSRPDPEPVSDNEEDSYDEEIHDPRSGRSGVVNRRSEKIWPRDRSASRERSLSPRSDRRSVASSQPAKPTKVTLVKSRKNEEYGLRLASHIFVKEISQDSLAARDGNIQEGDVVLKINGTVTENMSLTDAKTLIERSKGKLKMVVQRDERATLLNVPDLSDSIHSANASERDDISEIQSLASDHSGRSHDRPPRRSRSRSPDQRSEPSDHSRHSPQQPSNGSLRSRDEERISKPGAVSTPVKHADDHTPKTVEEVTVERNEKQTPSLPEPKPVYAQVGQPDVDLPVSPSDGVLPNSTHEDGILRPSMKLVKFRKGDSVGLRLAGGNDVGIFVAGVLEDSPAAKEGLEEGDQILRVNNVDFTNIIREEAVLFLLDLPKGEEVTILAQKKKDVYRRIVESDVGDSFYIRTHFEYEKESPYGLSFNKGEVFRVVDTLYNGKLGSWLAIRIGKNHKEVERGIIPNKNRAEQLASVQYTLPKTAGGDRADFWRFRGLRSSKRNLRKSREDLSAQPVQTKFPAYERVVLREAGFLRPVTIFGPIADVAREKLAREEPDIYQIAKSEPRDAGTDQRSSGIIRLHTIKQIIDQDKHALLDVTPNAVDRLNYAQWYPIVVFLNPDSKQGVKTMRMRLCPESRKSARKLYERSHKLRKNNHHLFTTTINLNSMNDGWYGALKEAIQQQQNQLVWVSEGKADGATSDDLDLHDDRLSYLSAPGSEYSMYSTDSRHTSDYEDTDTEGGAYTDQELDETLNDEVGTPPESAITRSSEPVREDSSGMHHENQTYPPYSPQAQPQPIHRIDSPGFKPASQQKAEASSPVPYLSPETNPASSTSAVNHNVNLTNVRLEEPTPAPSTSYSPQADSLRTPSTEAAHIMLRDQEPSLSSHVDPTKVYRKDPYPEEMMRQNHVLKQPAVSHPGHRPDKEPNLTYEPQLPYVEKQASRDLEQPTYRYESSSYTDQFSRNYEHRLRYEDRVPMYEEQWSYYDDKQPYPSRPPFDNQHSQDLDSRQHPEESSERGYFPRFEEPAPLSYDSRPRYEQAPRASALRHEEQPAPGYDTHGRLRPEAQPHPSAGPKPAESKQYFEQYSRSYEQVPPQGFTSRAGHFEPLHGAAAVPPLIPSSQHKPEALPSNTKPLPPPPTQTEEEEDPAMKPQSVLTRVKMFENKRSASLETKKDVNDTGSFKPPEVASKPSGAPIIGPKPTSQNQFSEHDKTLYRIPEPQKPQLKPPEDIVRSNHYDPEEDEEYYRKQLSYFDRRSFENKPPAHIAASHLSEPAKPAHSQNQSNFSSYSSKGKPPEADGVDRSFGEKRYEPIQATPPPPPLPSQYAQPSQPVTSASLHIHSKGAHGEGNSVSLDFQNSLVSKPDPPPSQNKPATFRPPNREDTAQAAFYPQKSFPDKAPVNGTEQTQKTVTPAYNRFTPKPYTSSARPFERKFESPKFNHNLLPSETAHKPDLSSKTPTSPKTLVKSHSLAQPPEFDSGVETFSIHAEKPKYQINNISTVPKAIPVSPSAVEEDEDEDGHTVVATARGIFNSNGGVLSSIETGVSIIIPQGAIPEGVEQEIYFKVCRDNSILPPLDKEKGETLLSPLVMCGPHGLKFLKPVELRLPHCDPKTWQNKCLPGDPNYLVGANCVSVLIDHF
inactive: [1] 0.004 | [2] -0.016 | [3] 0.044 | [4] -0.06 | [5] 0.076 | [6] -0.124 | [7] 0.064 | [8] 0.061 | [9] -0.01 | [10] 0.026
